Assay results published in PubChem BioAssay (NCATS).
Records with an inconclusive call do not appear. Active and inactive are the calls of the source. Calls follow the shape of the dose curve; as a rule, active = well fitted curve in the direction sought with a large enough effect; inconclusive = small, poorly fitted or top-dose-only effect, or another doubt; inactive = no such curve, though single readings can be large; an effect the other way counts as inactive or inconclusive.

Legend:
[1] = target: ATP-dependent 6-phosphofructokinase (Trypanosoma brucei brucei) (UniProt O15648); assay: qHTS Assay to Find Inhibitors of T. brucei phosphofructokinase: hit validation (AID 492961);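 also: luminescence reports ADP formed as PFK phosphorylates fructose-6-phosphate with ATP; % is scaled to controls: 0 for no effect and ±100 for the full control effect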
ATP-dependent 6-phosphofructokinase (Trypanosoma brucei brucei), sequence (O15648 whole entry, looked up): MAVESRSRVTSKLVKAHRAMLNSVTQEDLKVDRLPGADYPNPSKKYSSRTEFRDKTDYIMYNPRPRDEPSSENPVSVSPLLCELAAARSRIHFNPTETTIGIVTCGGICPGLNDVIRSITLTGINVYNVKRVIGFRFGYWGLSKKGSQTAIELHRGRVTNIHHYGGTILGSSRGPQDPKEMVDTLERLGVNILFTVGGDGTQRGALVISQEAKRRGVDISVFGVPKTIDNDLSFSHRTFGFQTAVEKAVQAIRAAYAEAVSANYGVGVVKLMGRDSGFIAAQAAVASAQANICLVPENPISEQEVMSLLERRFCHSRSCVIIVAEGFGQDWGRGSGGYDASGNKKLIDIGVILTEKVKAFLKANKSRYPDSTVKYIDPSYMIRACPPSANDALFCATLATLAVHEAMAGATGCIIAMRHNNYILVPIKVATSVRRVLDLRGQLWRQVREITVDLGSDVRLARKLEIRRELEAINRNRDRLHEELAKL
Procedure, shortened: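 In this biochemical qHTS validation, titrated compounds were tested against 1.25 nM PFK with 0.1 mM ATP and 0.5 mM F6P. Percent activity came from controls lacking or containing enzyme.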

[2] = qHTS profiling for inhibitors of Plasmodium falciparum proliferation (AID 504749);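 also: 0% = DMSO vehicle and full inhibition = artemisinin control; nearly all actives have a fitted effect of over 60% in size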; conditions: P. falciparum in erythrocytes, SYBR Green DNA, 72 h, at 28.7 µM (top of the series)
Procedure, shortened: (§1)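 Infected RBCs, 0.3% parasitemia/2.5% Hct final; cpd 72 h, 37 C, 5% CO2; lysis buffer with saponin/triton/SYBR Green I, o/n RT dark; FI 485/535; norm. to artemisinin (0.29 uM) and DMSO.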

[3] = system: 3D7; assay: as above; conditions: P. falciparum in erythrocytes, SYBR Green DNA, 72 h; series mostly up to 28.7 µM
Procedure, shortened: as §1

[4] = system: 7G8; assay: as above; conditions: P. falciparum in erythrocytes, SYBR Green DNA, 72 h; series mostly up to 28.7 µM
Procedure, shortened: as §1

[5] = system: AS120; assay: as above; conditions: P. falciparum in erythrocytes, SYBR Green DNA, 72 h; series mostly up to 28.7 µM
Procedure, shortened: as §1

[6] = system: ATS189; assay: as above; conditions: P. falciparum in erythrocytes, SYBR Green DNA, 72 h; series mostly up to 28.7 µM
Procedure, shortened: as §1

[7] = system: CP185; assay: as above; conditions: P. falciparum in erythrocytes, SYBR Green DNA, 72 h; series mostly up to 28.7 µM
Procedure, shortened: as §1

[8] = system: CP191; assay: as above; conditions: P. falciparum in erythrocytes, SYBR Green DNA, 72 h; series mostly up to 28.7 µM
Procedure, shortened: as §1

[9] = system: CP192; assay: as above; conditions: P. falciparum in erythrocytes, SYBR Green DNA, 72 h; series mostly up to 28.7 µM
Procedure, shortened: as §1

[10] = system: CP194; assay: as above; conditions: P. falciparum in erythrocytes, SYBR Green DNA, 72 h; series mostly up to 28.7 µM
Procedure, shortened: as §1

[11] = system: CP201; assay: as above; conditions: P. falciparum in erythrocytes, SYBR Green DNA, 72 h; series mostly up to 28.7 µM
Procedure, shortened: as §1

[12] = system: CP203; assay: as above; conditions: P. falciparum in erythrocytes, SYBR Green DNA, 72 h; series mostly up to 28.7 µM
Procedure, shortened: as §1

[13] = system: CP237; assay: as above; conditions: P. falciparum in erythrocytes, SYBR Green DNA, 72 h; series mostly up to 28.7 µM
Procedure, shortened: as §1

[14] = system: CP238; assay: as above; conditions: P. falciparum in erythrocytes, SYBR Green DNA, 72 h; series mostly up to 28.7 µM
Procedure, shortened: as §1

[15] = system: CP247; assay: as above; conditions: P. falciparum in erythrocytes, SYBR Green DNA, 72 h; series mostly up to 28.7 µM
Procedure, shortened: as §1

[16] = system: CP286; assay: as above; conditions: P. falciparum in erythrocytes, SYBR Green DNA, 72 h; series mostly up to 28.7 µM
Procedure, shortened: as §1

[17] = system: CP291; assay: as above; conditions: P. falciparum in erythrocytes, SYBR Green DNA, 72 h; series mostly up to 28.7 µM
Procedure, shortened: as §1

[18] = system: DIV30; assay: as above; conditions: P. falciparum in erythrocytes, SYBR Green DNA, 72 h; series mostly up to 28.7 µM
Procedure, shortened: as §1

[19] = system: HB3; assay: as above; conditions: P. falciparum in erythrocytes, SYBR Green DNA, 72 h; series mostly up to 28.7 µM
Procedure, shortened: as §1

[20] = system: P94_40; assay: as above; conditions: P. falciparum in erythrocytes, SYBR Green DNA, 72 h; series mostly up to 28.7 µM
Procedure, shortened: as §1

CN1[C@@H]2CC[C@@H]1CC(OC(=O)[C@H](CO)c1ccccc1)C2 (stereo not given in full)
inactive: Potency [1] | activity, negative = inhibition ([2]; parasite line A) 1.09% | activity, negative = inhibition ([2]; parasite line B) 2.23% | Potency [3] | Potency [4] | Potency [5] | Potency [6] | Potency [7] | Potency [8] | Potency [9] | Potency [10] | Potency [11] | Potency [12] | Potency [13] | Potency [14] | Potency [15] | Potency [16] | Potency [17] | Potency [18] | Potency [19] | Potency [20]

CC1(C)OC[C@@H]2O[C@@]3(C(=O)O)OC(C)(C)O[C@@H]3[C@@H]2O1
inactive: Potency [1] | activity, negative = inhibition ([2]; parasite line A) 1.64% | activity, negative = inhibition ([2]; parasite line B) 11.5% | Potency [3] | Potency [4] | Potency [5] | Potency [6] | Potency [7] | Potency [8] | Potency [9] | Potency [10] | Potency [11] | Potency [12] | Potency [13] | Potency [14] | Potency [15] | Potency [16] | Potency [17] | Potency [18] | Potency [19] | Potency [20]

CC(=O)NC1[C@H](O)C[C@@](O)(C(=O)O)O[C@H]1[C@H](O)[C@H](O)CO (stereo not given in full)
inactive: Potency [1] | activity, negative = inhibition ([2]; parasite line A) 5.53% | activity, negative = inhibition ([2]; parasite line B) -8.73% | Potency [3] | Potency [4] | Potency [5] | Potency [6] | Potency [7] | Potency [8] | Potency [9] | Potency [10] | Potency [11] | Potency [12] | Potency [13] | Potency [14] | Potency [15] | Potency [16] | Potency [17] | Potency [18] | Potency [19] | Potency [20]

CC(C)(C)C(=O)OCC(=O)C1CCC2C3CCC4=CC(=O)CCC4(C)C3CCC12C (stereo not given)
inactive: Potency [1] | activity, negative = inhibition ([2]; parasite line A) 6.25% | activity, negative = inhibition ([2]; parasite line B) 11.2% | Potency [3] | Potency [4] | Potency [5] | Potency [6] | Potency [7] | Potency [8] | Potency [9] | Potency [10] | Potency [11] | Potency [12] | Potency [13] | Potency [14] | Potency [15] | Potency [16] | Potency [17] | Potency [18] | Potency [19] | Potency [20]

CC1(C)C2CC[C@]1(C)[C@@H](O)C2
inactive: Potency [1] | activity, negative = inhibition ([2]; parasite line A) 6.51% | activity, negative = inhibition ([2]; parasite line B) 12% | Potency [3] | Potency [4] | Potency [5] | Potency [6] | Potency [7] | Potency [8] | Potency [9] | Potency [10] | Potency [11] | Potency [12] | Potency [13] | Potency [14] | Potency [15] | Potency [16] | Potency [17] | Potency [18] | Potency [19] | Potency [20]
